From PubChem BioAssay AID1903 (Southern Research Specialized Biocontainment Screening …, 2009)
Out of some 310,000 compounds screened, about 1,200 (0.39%) were called active. No rule for the calls is given here. Only a sample is shown. Potency and affinity values are given separately.

Each compound was assayed against Large T antigen (Simian virus 40) (UniProt P03070) (assay: SV40 large T antigen inhibitors, biochemical (AID 1903)). Conditions: SV40 large T antigen ATPase/helicase inhibition assay; at 20 µM; hits give high values.
Chain of Large T antigen (Simian virus 40) (P03070 whole entry, looked up): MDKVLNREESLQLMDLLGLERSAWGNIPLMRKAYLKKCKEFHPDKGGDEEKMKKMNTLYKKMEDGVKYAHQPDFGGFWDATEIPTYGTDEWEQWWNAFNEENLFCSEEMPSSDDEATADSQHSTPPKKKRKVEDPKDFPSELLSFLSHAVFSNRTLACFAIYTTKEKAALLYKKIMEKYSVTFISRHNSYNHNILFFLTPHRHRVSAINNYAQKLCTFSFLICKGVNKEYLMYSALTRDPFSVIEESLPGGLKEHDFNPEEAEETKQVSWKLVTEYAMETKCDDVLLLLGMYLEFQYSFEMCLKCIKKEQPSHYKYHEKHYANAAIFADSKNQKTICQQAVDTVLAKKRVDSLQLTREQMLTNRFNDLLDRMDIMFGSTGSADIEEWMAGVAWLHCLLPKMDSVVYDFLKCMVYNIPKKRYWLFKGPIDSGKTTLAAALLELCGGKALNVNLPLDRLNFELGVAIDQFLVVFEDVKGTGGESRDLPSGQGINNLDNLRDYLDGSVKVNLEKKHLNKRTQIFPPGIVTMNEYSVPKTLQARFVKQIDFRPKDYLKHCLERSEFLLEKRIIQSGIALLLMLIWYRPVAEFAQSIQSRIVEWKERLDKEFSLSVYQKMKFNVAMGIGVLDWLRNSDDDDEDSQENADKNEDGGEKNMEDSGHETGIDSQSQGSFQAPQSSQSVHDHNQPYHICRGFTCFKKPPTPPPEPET

inhibition, inactive:
O=C(CNC(=O)c1ccc(Br)cc1)OCC(=O)c1ccccc1 11.9%
Cc1ccc(C(=O)NCC(=O)N2CCN(c3ncccn3)CC2)s1 -1.43%
O=C(NCc1ccco1)C(c1ccncc1)N(C(=O)Cc1cccs1)c1ccccc1 (stereo unspecified) 7.67%
Cc1cccc(Nc2ncc3c(n2)CC(C)CC3=O)c1 (stereo unspecified) 7.64%
CCOc1ccccc1NC(=S)N1CCN(c2ccccc2)CC1 3.57%
CCOc1ccccc1NC(=S)N1CCN(c2ccc(OC)cc2)CC1 7.58%
CN(Cc1ccco1)S(=O)(=O)c1ccc(CN2C(=O)c3cccnc3C2=O)s1 16.5%
CCOc1ccc(NC(=O)NCC2CCN(c3ccc(OC)cc3)C2)cc1 (stereo unspecified) 22.4%
COc1ccc(N2CCC(CNC(=O)Nc3ccc(C)c(C)c3)C2)cc1 (stereo unspecified) 9.39%
COc1ccc(N2CCC(CNC(=S)Nc3cccc(OC)c3)C2)cc1 (stereo unspecified) 19.4%
COc1ccc(N2CCC(CNC(=O)Nc3ccc(Cl)cc3)C2)cc1 (stereo unspecified) 21.5%
CC(C)CN(C(=O)COC(=O)C1CC1)c1c(N)n(Cc2ccccc2)c(=O)[nH]c1=O 17.3%
Cc1c(Cl)cccc1NC(=O)CN1CCC(NC(=O)C2CCCCC2)CC1 8.83%
COc1ccc(OCC(=O)Nc2cccc(OC)c2)cc1 2.29%
COc1cccc(NC(=O)CCC(=O)Nc2cccc(OC)c2)c1 11.8%
NC(=Nc1ccccc1)Nc1ccccc1 15.7%
CC(=Nc1ccccc1)Nc1ccccc1 9.53%
NC(=O)C[n+]1cccc(/C=N/O)c1 2.56%
c1ccc(-c2nn3c(Cn4cnc5ccccc54)nnc3s2)cc1 -0.363%
CCOc1ccc(/C=C2/SC(=S)N(C(C(=O)O)c3ccccc3)C2=O)cc1OCC (stereo unspecified) 19%
O=C(O)C(c1ccccc1)N1C(=O)/C(=C/c2cccs2)SC1=S (stereo unspecified) 19.8%
COc1ccc(/C=C2\SC(=S)N(C(Cc3ccccc3)C(=O)O)C2=O)cc1 (stereo unspecified) -3.2%
CCOc1ccc(/C=C2\SC(=S)N(C(C(=O)O)c3ccccc3)C2=O)cc1OC (stereo unspecified) 23.8%
COc1cccc(/C=C2\SC(=S)N(C(Cc3ccccc3)C(=O)O)C2=O)c1 (stereo unspecified) 33.3%
COc1cc(/C=C2\SC(=S)N(C(C(=O)O)c3ccccc3)C2=O)cc(OC)c1OC (stereo unspecified) 27.9%
Cc1ccc(NS(=O)(=O)c2cc(C(=O)N(C)C)ccc2C)cc1C 7.8%
CC(=O)Nc1ccc(NC(=O)CCOc2ccccc2C)cc1 9.91%
O=C(NCCc1nnc2ccc(N3CCCCCC3)nn12)c1ccccc1F 10%
COc1ccc(C(=O)NCC(C)(C)CNC(=O)c2ccc(OC)cc2)cc1 11.7%
CCN(CC)c1ccc(CN(C(=O)c2ccco2)C2CCS(=O)(=O)C2)cc1 (stereo unspecified) 21.8%
COC(=O)C1=C(C(=O)OC)[C@@H]2N(C)c3ccc(OC)cc3[C@@]23C[C@@H](C(=O)OC)N(S(=O)(=O)c2ccc([N+](=O)[O-])cc2)C3=N1 1.76%
CCOC(=O)C1=NN(c2ccc(C)cc2)CC1C(=O)OC (stereo unspecified) 7.97%
CCOc1cc(C(=O)N[C@@H](C)C(=O)N2CCC3(CC2)NCCc2[nH]cnc23)cc(OCC)c1OCC 4.98%
COCCCNC(=S)N/N=C/c1ccc(O)cc1 46.2%
COCCCNC(=S)N/N=C/c1ccccc1O 12.5%
S=C(NCCN1CCOCC1)N/N=C/c1ccccc1 2.2%
COc1cc(/C=N/NC(=S)NCCN2CCOCC2)cc(OC)c1OC 12.4%
COc1cc(/C=N/NC(=S)NCCN2CCOCC2)cc(OC)c1O 30.1%
Oc1cccc(/C=N/NC(=S)NCCN2CCOCC2)c1O 50.5%
COc1ccc(CNC(=S)N/N=C/c2ccc(OC)c(OC)c2)cc1 4.58%
CCOc1ccc(CNC(=S)N/N=C/c2ccc(OC)c(OC)c2)cc1 9.25%
CC(=O)c1cccc(NC(=S)NC(=O)c2ccccc2Br)c1 4.36%
COCCn1c(-c2ccc(Br)cc2)csc1=Nc1cccnc1 8.06%
O=C(CN1CCN(C(=O)c2ccco2)CC1)Nc1ccc(Cl)c(S(=O)(=O)N2CCOCC2)c1 0.58%
O=C(Nn1cnnc1)C(Sc1ccccc1)c1ccccc1 (stereo unspecified) 1.32%
O=C(NCCF)[C@H]1C[C@@H]1[C@H](NP(=O)(c1ccccc1)c1ccccc1)c1ccccc1 3.51%
COc1ccc2oc(C(=O)OCC(=O)Nc3ccc(N4CCOCC4)cc3)c(C)c2c1 14%
CC(C)CCn1c(CN2CC(C)OC(C)C2)nc2c1c(=O)n(C)c(=O)n2C (stereo unspecified) 4.84%
CC(C)Oc1ccc(Br)cc1/C=N\NC(N)=S 16%
CC(C)NC(=O)c1nn2c(C(F)(F)F)cc(-c3ccco3)nc2c1Cl 10.7%
Cn1c(=O)n(-c2cccc(Cl)c2)c(=O)n1C 10.7%
Cc1nn(-c2cccc(Cl)c2)nc1C(=O)O 6.68%
O=C1Nc2cc(Cl)ccc2Nc2cscc21 14.2%
CCOc1cc(C(C(=O)NCC2CCCO2)N(C(=O)Cn2nnc3ccccc32)c2ccccc2C)ccc1O (stereo unspecified) 9.12%
O=C(Nc1ccccc1)/C(=C\c1ccncc1)NC(=O)c1ccccc1 5.96%
O=C(Nc1ccccc1)/C(=C\c1cccs1)NC(=O)c1ccccc1 10.4%
Cc1ccc(NC(=O)/C(=C\c2cccs2)NC(=O)c2ccccc2)cc1 3%
Cc1ccc(NC(=O)/C(=C/c2ccncc2)NC(=O)c2ccccc2)cc1 13.5%
O=C(Nc1ccc(C(=O)O)cc1)/C(=C\c1ccco1)NC(=O)c1ccccc1 7.81%
CC(=O)Nc1ccc(NC(=O)/C(=C/c2ccco2)NC(=O)c2ccccc2)cc1 14.8%
COc1cc(CN2CCCC(C(=O)Nc3ccccc3Oc3cccnc3)C2)ccc1F (stereo unspecified) 7.89%
CCOC(=O)c1[nH]c2c(c1-c1ccccc1)C(=O)CC(c1ccc(OCC)cc1)C2 (stereo unspecified) -10.4%
C=CCOc1ccc(CNCc2cccnc2)cc1 2.27%
Cn1c(N2CCN(C(c3ccccc3)c3ccccc3)CC2)nc2ccccc21 0.51%
Cc1cc2nc3c(c(C(F)(F)F)n2n1)CCCC3 3.17%
COc1cc(/C=C2\CCCc3c2nc2ccccc2c3C(=O)O)cc(OC)c1O 30.3%
COc1ccc(/C=C2\CCc3c2nc2ccccc2c3C(=O)O)cc1OC 6.95%
COc1cccc(N2CC(NS(=O)(=O)c3ccc4ccccc4c3)CC2=O)c1 (stereo unspecified) 11%
Cc1ccc(O)c(Sc2cc(C)ccc2O)c1 5.68%
Nc1ccccc1SSc1ccccc1N 22.8%
O=S(=O)(c1ccc(-c2cnc(C3CC3)o2)cc1)N1CCN(c2ccccc2)CC1 7.98%
O/N=C1\CCCc2ccc(Cl)cc21 3.89%
Cc1cc(C)n(CCc2nc(-c3cccs3)cs2)n1 0.46%
Cc1cc(C)n(CCc2nc(-c3ccc(C)o3)cs2)n1 28.1%
CC(O)c1nc2cc([N+](=O)[O-])ccc2n1Cc1ccccc1 (stereo unspecified) 7.32%
O=C(/C=C/c1cccc(Cl)c1)NCc1cccs1 -0.755%
COc1ccc(NC(=O)COc2ccc(C)c(C)c2)cc1S(=O)(=O)N1CCCCC1 5.04%
Cc1cccc(OCCn2ccnc2)c1C 12.1%
CC(C)Cn1c(=O)c(C(=O)NCc2ccc3c(c2)OCO3)c(O)c2ccccc21 -14.6%
CCOC(=O)C1(C)C=C(Nc2ccc(C)cc2)C(=O)N1c1ccc(C)cc1 (stereo unspecified) 12.1%
CCOC(=O)C1(C)C=C(Nc2ccc(NC(C)=O)cc2)C(=O)N1c1ccc(NC(C)=O)cc1 (stereo unspecified) 6.98%
COc1ccc(C)c2sc(=NC(=O)c3cccc(N4C(=O)CCC4=O)c3)n(C)c12 14.4%
COC(=O)c1c(C(=O)OC)c2ccccn2c1C(=O)c1ccccc1 10.4%
Cc1ccc(N=C(N)N=C(N)N)cc1 6.91%
Cc1ccc(-c2nc(C=Nc3ccc(O)cc3)c(O)o2)cc1 23.6%
O=C1CC(NS(=O)(=O)c2cc(F)ccc2F)CN1c1cccc(F)c1 (stereo unspecified) 4.86%
CCc1ccc[n+](-c2nc3ccccc3nc2C(=C=[N-])C#N)c1 11.3%
CN1CCN(C(=O)c2cccn(Cc3ccc(C(F)(F)F)cc3)c2=O)CC1 2.45%
COc1ccc(OC)c(C2CC(=O)N3CN(c4ccccc4)CSC3=C2C#N)c1 (stereo unspecified) 35.4%
CCOC(=O)c1ccc(N2CSC3=C(C#N)C(c4cccs4)CC(=O)N3C2)cc1 (stereo unspecified) 28.9%
CCOC(=O)c1ccc(N2CSC3=C(C#N)C(c4ccc(OC)cc4OC)CC(=O)N3C2)cc1 (stereo unspecified) 31%
COc1ccc(OC)c(C2CC(=O)N3CN(c4cccc(Cl)c4)CSC3=C2C#N)c1 (stereo unspecified) 21.8%
COc1ccc(C2CC(=O)N3CN(c4ccc(C)c(Cl)c4)CSC3=C2C#N)cc1 (stereo unspecified) 34.4%
COc1ccc(C2CC(=O)N3CN(Cc4ccco4)CSC3=C2C#N)cc1 (stereo unspecified) 36.8%
N#CC1=C2SCN(c3ccccc3)CN2C(=O)CC1c1cccs1 (stereo unspecified) 25.3%
COc1cccc(C2CC(=O)N3CN(c4cccc(Cl)c4C)CSC3=C2C#N)c1OC (stereo unspecified) 25.5%
